# Results published in PubChem BioAssay (NCATS).
# Inconclusive results are not listed. The source made the active and inactive calls. The call rests on the fitted dose curve; in most records, active means well fitted inhibition curve with a large enough effect; inconclusive means small, poorly fitted or top-dose-only effect; inactive means flat fitted curve, though single readings scatter.
# Tested on: CRL-7250
# Assay: Cytotoxic Profiling of Annotated Libraries Using Quantitative High-Throughput Screening (AID 1296008); further: nearly all actives have a fitted effect of over 60% in size
# Conditions: Five cell lines viability, CellTiter-Glo ATP luminescence, 48-72 h; max response: active compounds read low
# Summary of the method: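 Cells exposed to compounds for 48 or 72 hr at 37 degrees Celsius. Viability read as ATP-coupled luminescence with CellTiter-Glo after 10 min at room temperature.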
# On the % scale 0 is the no-effect control and ±100 the full control effect; potency means the concentration at half of the fitted maximal effect.
Structure (SMILES),max response,Potency,outcome
COCC1OC(OC(C)(C)C2CCC3(C)C=C(C4CCC5C4(C)CC(O)C4OC(C(C)(C)OC6OC(CO)C(O)C(O)C6NC(C)=O)CCC45C)CCC3O2)C(NC(C)=O)C(O)C1O (stereo unspecified),2.51% (inactive),,
COc1ccc(F)cc1-c1cc(NC(=O)[C@@H]2CCCNC2)ncc1Cl,,291 nM (active),
CC1=CC2/C=C(\C)CC[C@@H](O)[C@@H](O)[C@@H]3O[C@@H]3C(=O)[C@]23C(=O)N[C@@H](CC(C)C)[C@@H]3[C@@H]1C (stereo partly specified),-29.8% (inactive),,
Cc1[nH]nc(C(F)(F)F)c1Cc1sc2c(c1C(=O)N1C[C@](C)(O)CO1)c(=O)n(C)c(=O)n2C(C)C,-0.426% (inactive),,
COC1/C=C/C(C)(O)C(SCC(N)C(=O)O)CC(=O)OC(C)C(C)CC/C=C/1C (stereo unspecified),1.64% (inactive),,
COC(=O)C(C)C1CCC2(C)C(=O)C=CC(C)(O)C2C1O (stereo unspecified),,,inactive
CC(=O)O[C@@H]1C[C@H](O)[C@@]23CO[C@H](O)[C@]1(C)C2C[C@@H](O)[C@]1(C)C3C(=O)[C@H](OC(C)=O)[C@@]2(C)[C@H](c3ccoc3)C[C@H]3O[C@]321 (stereo partly specified),,485 nM (active),
COC(=O)CC(O)C1OC(c2ccccc2)C(O)C1O (stereo unspecified),-3.81% (inactive),,
CCN(Cc1cccnc1)C(=O)CN(c1ccc(OC)nc1)S(=O)(=O)c1ccccc1C,-4.21% (inactive),,
CC(=O)N[C@@H](C(=O)O[C@H]1CCC(C)(C)[C@@H]2CCC3=C(COC3=O)[C@@]12C)C(C)C,-2.03% (inactive),,
C=CC(C)(O)CC[C@H]1C(=C)CCC2[C@](C)(C(=O)O)CCC[C@@]21C (stereo partly specified),2.31% (inactive),,
